{
  "source": "PubChem BioAssay (NCATS)",
  "note": "Inconclusive results are not listed. Active and inactive are the calls of the source. Calls come from the whole dose curve; as a rule, active = well fitted cell-killing curve with a large enough effect; inconclusive = small, poorly fitted or top-dose-only effect; inactive = flat fitted curve, though single readings scatter. Peptide text beside a SMILES is read from it. * marks the point of attachment. Octanoyl = CCCCCCCC(=O)*",
  "data": [
    {"assay": "OV-KATE Cancer Cell Toxicity qHTS against the NCATS CANVASS Library (AID 1347345); note: potency is the fitted concentration of half-maximal effect; for activity change, negative = cytotoxicity: % is set by controls: 0 for no effect and ±100 for the full control effect", "settings": "OV-KATE cells viability, CellTiter-Glo luminescence, 72 h; series mostly up to 38.3 µM; activity change, negative = cytotoxicity: at the top concentration", "from_the_text": "Natural products and their derivatives continue to be wellsprings of nascent therapeutic potential. However, many laboratories have limited resources for biological evaluation, leaving their previously isolated or synthesized compounds largely or completely untested. To address this issue, the Canvass library of natural products was assembled (https://tripod.nih.gov/canvass), in collaboration with academic and industry researchers, for quantitative high-throughput screening (qHTS) across a diverse set of cell-based and biochemical assays. The pure (>85% purity by liquid chromatography/mass spectrometry [LC/MS]) Canvass library of 346 natural products were submitted by 45 academic laboratories and companies around the world. We collected pure natural products to circumvent deconvolution and structure elucidation due to time and resource limitations. The library was formatted into 1536-well plates and evaluated in 50 qHTS (in an 11-pnt concentration series) bioassays with broad scope of disease-relevant mechanisms. The resulting data set from 50 different assays was then systematically analyzed to identify overall trends and specific natural products with interesting biological activities. Reported herein are the results of each individual qHTS and their corresponding assay protocol. National Center for Advancing Translational Sciences (NCATS), Rockville, MD National Institute of Health (NIH), Bethesda, Maryland\nCancer Cell Toxicity protocol for cell lines COV-362, OV-KATE, OV-SAHO, UWB1.289, UWB1.289-WTBRCA1, HEK-293, HPAF-II, Panc-1005, SW1088, or U-118MG. 1. In a 1536 well, white solid bottom tissue culture plates (Corning 7494), corresponding cells (COV-362, OV-KATE, OV-SAHO, UWB1.289, UWB1.289-WTBRCA1, HEK-293, HPAF-II, Panc-1005, SW1088, or U-118MG) were dispensed in each well at a final concentration of 1000 cells / well (6uL volume) using the Multidrop Combi (Thermo Fisher Scientific) dispenser. 2. The plates were incubated for 4 hours at 37 degrees C/5% CO2/95% Rh. 3. Compounds were pin transferred (~23nL volume) via Wako Pin-tool (Wako Automation, Richmond VA) equipped with a 1536 pin head. The assay plates were treated with compounds in an 11-pnt concentration series with a final concentration range of […] to 85uM. 4. Bortezomib was used as a single dose control (0.5mM column 4, rows 1 - 32) at a final concentration of 1.9uM and as a 16pnt titration (1mM; 1:2 dilution; 16-points; n = 2; column 3, rows 1 - 32) with final concentration range of 0.1nM - 3.8uM. 5. The assay plates were incubated for 72 hours at 37 degrees C/5% CO2/95% Rh. 6. 3uL CellTiter-Glo detection reagent was then added to the plates (columns 2 - 48, rows 1 - 32) and incubated at room temperature for additional 15min. 7. Luminescence signal was acquired via the ViewLux plate reader (PerkinElmer) using a clear filter, 2 second exposure and 2x binning settings.", "values": [
      {"compound": "O=C(O)CC1OC(=O)c2c(O)cccc21", "note": "(stereo not given)", "activity change, negative = cytotoxicity": "-0.0925% (inactive)"},
      {"compound": "CC12C[C@]3(O)O[C@@H](O1)[C@]1(COC(=O)c4ccccc4)[C@@H]3CC21OC1OC(CO)C(O)C(O)C1O", "note": "(stereo not given in full)", "activity change, negative = cytotoxicity": "-10.3% (inactive)"},
      {"compound": "CC1=CC2=C[C@H](C)C[C@@]23OC(=C(C)C3=O)CC(C)(C)/C=C/C1=O", "Potency": "0.838 µM (active)"},
      {"compound": "CN1C(=O)C2C(N=CN2C)N(C)C1=O", "note": "(stereo not given)", "activity change, negative = cytotoxicity": "-2.29% (inactive)"},
      {"compound": "C[C@@H]1O[C@@H](O[C@@H]2[C@@H](O)[C@H](O[C@@H]3[C@@H](O)[C@@H](O)C(O[C@H]4[C@H](OC(=O)[C@]56CCC(C)(C)C[C@H]5C5=CCC7[C@@]8(C)C[C@H](O)[C@H](O[C@@H]9C[C@H](CO)[C@@H](O)[C@H](O)[C@H]9O)[C@@](C)(CO)C8[C@H](O)C[C@@]7(C)[C@]5(C)CC6)OC[C@H](O)[C@@H]4O)O[C@H]3C)OC[C@H]2O)[C@H](O)[C@H](O)[C@H]1O", "note": "(stereo not given in full)", "activity change, negative = cytotoxicity": "-4.79% [at 22.9 µM] (inactive)"},
      {"compound": "CC(C)(Br)[C@@H](Cl)C[C@H](Br)[C@](C)(Cl)/C=C/Br", "Potency": "23.6 µM (active)"},
      {"compound": "O=Cc1ccc2n1C[C@@]1(C[C@H](O)[C@H](O)CO1)OC2", "activity change, negative = cytotoxicity": "0% (inactive)"},
      {"compound": "C[C@@H]1C(=O)[C@]23CC[C@H]1C[C@]21O[C@H]2C(C)(C)C=CC(=O)[C@]23COC1=O", "activity change, negative = cytotoxicity": "0% (inactive)"},
      {"compound": "C=C(C)C(=O)O[C@H]1C[C@H](C)[C@@H](OC(C)=O)CC[C@@]2(C)O[C@@H]2[C@H]2OC(=O)C(COC(C)=O)=C12", "Potency": "4.2 µM (active)"},
      {"compound": "C=C(C)CC[C@H](Cc1c(O)cc(O)c2c1O[C@H](c1ccc(O)cc1O)CC2=O)C(=C)C", "activity change, negative = cytotoxicity": "-4.45% (inactive)"},
      {"compound": "COc1ccc(CCCc2cc(O)c(OC)c(O)c2)c(O)c1O", "activity change, negative = cytotoxicity": "0.0622% (inactive)"},
      {"compound": "C=C(NC(=O)c1csc(-c2nc3c(cc2O)-c2nc(cs2)C(=O)NC(C(C)O)C(=O)N/C(=C(\\C)O)c2nc(cs2)C(=O)NC2c4nc(cs4)C(=O)NC(COC(=O)c4c5c6c(cccc6n4O)COC(=O)[C@@H](OC4C[C@](C)(O)[C@H](N(C)C)[C@H](C)O4)C2OC5)c2nc-3cs2)n1)C(N)=O", "note": "(stereo not given in full)", "activity change, negative = cytotoxicity": "2.57% (inactive)"},
      {"compound": "C/C=C/C(=O)[C@@H](C)C1=CC(=O)C2=C(O[C@@]34CC[C@H](O)C(C)(C)[C@@H]3CC[C@H](C)[C@@]4(C)C2)C1=O", "Potency": "8.38 µM (active)"},
      {"compound": "C/C1=C/[C@@H](C)[C@H](O)C/C=C/CC/C=C/C(=O)O[C@@H]1[C@H](C)C(=O)/C=C/CC1CC(=O)NC(=O)C1", "Potency": "18.8 µM (active)"},
      {"compound": "Oc1ccc(/C=C2/c3cc(O)cc(O)c3C(c3ccc(O)cc3)[C@H]2c2cc(O)cc(O)c2)cc1", "note": "(stereo not given in full)", "activity change, negative = cytotoxicity": "-22.5% (inactive)"},
      {"compound": "C[C@H]1C[C@@H]([C@@H]2CC[C@]34O[C@H](CC[C@@]35C[C@H](C)C(=O)O5)CN24)OC1=O", "activity change, negative = cytotoxicity": "-5.12% (inactive)"},
      {"compound": "C=C[C@]1(C)CC[C@@H]([C@H](C)C(=O)OCC)O1", "activity change, negative = cytotoxicity": "-7.35% [at 22.9 µM] (inactive)"},
      {"compound": "Cc1cc(O)cc2oc(C[C@H](C)O)cc(=O)c12", "activity change, negative = cytotoxicity": "-5.94% (inactive)"},
      {"compound": "CC1(C)C=Cc2c(ccc3c2OC[C@@H](c2ccc(O)cc2O)C3)O1", "activity change, negative = cytotoxicity": "0% (inactive)"},
      {"compound": "COc1ccc2cc(NC(=O)C3=NO[C@H]4[C@H](O)C=C[C@@H](Cl)[C@@]4(O)C3)c(=O)oc2c1OC", "activity change, negative = cytotoxicity": "0.573% (inactive)"},
      {"compound": "CC(O)/C=C/C1(O)C(C)(C)CC(O)CC1(C)O", "note": "(stereo not given)", "activity change, negative = cytotoxicity": "-6.8% (inactive)"},
      {"compound": "C[C@]12CC[C@]3(C1)[C@H](CC2=O)CC(OC(=O)c1ccccc1)[C@H]1[C@@](CO)(C(=O)O)CCC[C@@]13C", "note": "(stereo not given in full)", "activity change, negative = cytotoxicity": "-13.1% (inactive)"},
      {"compound": "COc1ccc(/C=C2\\COc3cc(O)ccc3C2=O)cc1", "activity change, negative = cytotoxicity": "-8.58% (inactive)"},
      {"compound": "O=C1CC(c2cc(O)cc(O)c2)Oc2cc(O)ccc21", "note": "(stereo not given)", "activity change, negative = cytotoxicity": "4.75% (inactive)"},
      {"compound": "CC[C@@H]1C[C@@]2(CC)OC(=O)[C@@]3(CC)OC(=O)[C@@H]1[C@@H]23", "activity change, negative = cytotoxicity": "-4.42% (inactive)"},
      {"compound": "CN1CC[C@]2(c3cccc4c3N[C@@H]3N(C)CC[C@]43[C@@]34CCN(C)[C@@H]3Nc3c([C@]56CCN(C)[C@H]5Nc5ccccc56)cccc34)c3ccccc3N[C@H]12", "Potency": "8.38 µM (active)"},
      {"compound": "C=C1/C=C\\C(CCC)=C\\c2csc(n2)C(C)NC(=O)C[C@@]2(CC(=O)O)CCC(=C)[C@H](C1)S2", "note": "(stereo not given in full)", "activity change, negative = cytotoxicity": "2.82% (inactive)"},
      {"compound": "C=C[C@]1(C)CC[C@@H]([C@H](C)C(=O)/C=C/C(C)C)O1", "activity change, negative = cytotoxicity": "-5.01% (inactive)"},
      {"compound": "COc1ccc([C@@H]2c3cc(OC)c(OC)cc3C(=O)[C@H](C)C2C)cc1OC", "note": "(stereo not given in full)", "activity change, negative = cytotoxicity": "-0.626% [at 7.64 µM] (inactive)"},
      {"compound": "CCC[C@@H](C)/C=C(\\C)[C@H](O)[C@H](C)/C=C/CC[C@@H](O)[C@H](C)[C@H](O)[C@H](C)[C@H](O)[C@H](C)[C@H]1O[C@H]([C@H](C)C(=O)O)CC[C@@H]1C", "Potency": "3.75 µM (active)"},
      {"compound": "CC(C)=CCC[C@@H](C)[C@@H]1CC[C@@]2(C)C[C@H]3C(C)=CC(=O)[C@@H]3/C(C=O)=C\\C[C@H]12", "Potency": "9.41 µM (active)"},
      {"compound": "C/C=C1/CC[C@@H]2c3[nH]c4ccccc4c3CCN2C1", "activity change, negative = cytotoxicity": "-15.8% (inactive)"},
      {"compound": "C=CC(=C)CC[C@]1(C)[C@H]2C[C@H](OC(=O)C(C)CC)C=C3[C@H](OC(C)=O)O[C@H](OC(C)=O)[C@@]32[C@H](OC)C[C@@H]1C", "note": "(stereo not given in full)", "Potency": "2.17 µM (active)"},
      {"compound": "O=Cc1ccc2n1C[C@@]1(OC2)O[C@H](CO)[C@@H](O)[C@@H]1O", "activity change, negative = cytotoxicity": "-9.05% (inactive)"},
      {"compound": "C=C[C@@]1(C)CC[C@@H]([C@H](C)C(=O)/C=C/C(C)C)O1", "activity change, negative = cytotoxicity": "0% (inactive)"},
      {"compound": "CCCCCCCC(=O)N[C@@H](CC(C)C)C(=O)N[C@H](C=O)CCC(=O)O", "note": "(Octanoyl-Leu-Glu-aldehyde)", "activity change, negative = cytotoxicity": "-5.56% (inactive)"},
      {"compound": "Oc1ccc([C@H]2Oc3ccc(/C=C/c4cc(O)cc(O)c4)cc3C2c2cc(O)cc(O)c2)cc1", "note": "(stereo not given in full)", "activity change, negative = cytotoxicity": "-1.21% (inactive)"},
      {"compound": "O=C(O)[C@@]12COC3(O)C1CCN1CC[C@H]3[C@@H]1c1c2[nH]c2ccccc12", "activity change, negative = cytotoxicity": "-0.59% (inactive)"},
      {"compound": "C[C@@H]1C[C@H]2C[C@]3(CCCCN3C)[C@@H]3C[C@H]2[C@H](C1)N(C)C3", "activity change, negative = cytotoxicity": "-10.7% (inactive)"},
      {"compound": "CO[C@@H]1C[C@@H](C[C@H]2CC[C@H](C)[C@H]([C@@H](C)C(=O)O)O2)O[C@]2(O[C@](C)([C@H]3CC[C@@](C)([C@@H]4O[C@@H]([C@H]5O[C@](C)(O)[C@H](C)C[C@@H]5C)C[C@@H]4C)O3)C[C@H]2C)[C@@H]1C", "Potency": "4.72 µM (active)"}
    ]}
  ]
}
